Screening results as filed in PubChem BioAssay.
In the library only some 4.7% were active in any assay of this set; here they are far more common.
D1 PAM: potentiators of human D1 dopamine receptor | P21728 | HEK293 TREx D1 cells, calcium flux, dopamine EC20 potentiation | potentiation, % at 10 µM | hit rate 0.036% among 360,000; in the data active = potentiation above about 30%; note: 0% is about no effect
D1 antag: antagonists of human D1 dopamine receptor; P21728; HEK293 TREx D1 cells, calcium flux, dopamine EC80; active compounds read low; activity change, negative = inhibition, % at 10 µM; hit rate 3.2% among 360,000; in the data active = activity change below about -30%; note: % is set by controls: 0 for no effect and ±100 for the full control effect
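Calcium flux readout: force-coupled, inducible Hek293 Trex D1 line, cells induced overnight at 30 C with tetracycline, dye-loaded 30–90 min at RT. Antagonism scored against EC80 dopamine challenge given 180 s after compound.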
TRHR enhancer: TRH receptor (human) allosteric enhancement | TRHR cells, fluo-8 calcium fluorescence, EC20 TRH enhancement | hit rate 0.66% among 360,000 | AID 493056 | P34981 | enhancement, % at 2 µM; in the data active = enhancement above about 30%; note: 0% is about no effect
Target sequence (P34981 whole entry, looked up): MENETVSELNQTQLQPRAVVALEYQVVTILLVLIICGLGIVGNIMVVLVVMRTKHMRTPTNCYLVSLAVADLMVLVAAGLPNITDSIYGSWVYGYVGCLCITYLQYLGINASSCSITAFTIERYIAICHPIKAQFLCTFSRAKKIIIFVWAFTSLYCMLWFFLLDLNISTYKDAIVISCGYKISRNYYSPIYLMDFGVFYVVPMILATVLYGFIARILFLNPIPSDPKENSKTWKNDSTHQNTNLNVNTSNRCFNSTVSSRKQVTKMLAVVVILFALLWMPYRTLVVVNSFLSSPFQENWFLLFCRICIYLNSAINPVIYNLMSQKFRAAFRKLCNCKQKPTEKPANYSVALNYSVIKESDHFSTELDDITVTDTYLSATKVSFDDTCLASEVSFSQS
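TRHR-expressing cells loaded with fluo-8 calcium dye were read kinetically (ex 480/em 530) during compound addition, then stimulated with an EC20 of TRH (10 nM final). Enhancement of the Gq-mediated intracellular calcium response was scored.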
D1 agonist: agonists of human D1 dopamine receptor | hit rate 1% among 360,000 | HEK293 T-REx D1 cells, calcium flux, agonist mode | activation, % at 2 µM | P21728; note: 0% is about no effect
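Agonism was scored from calcium flux recorded over 180 s (1 read/s) after pintool compound addition, following a 10-cycle baseline. Cells were inducible force-coupled HEK293 TREx D1, plated overnight at 30 C and loaded with no-wash calcium dye.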
TRHR agonist: activates the human TRH receptor | P34981 | TRHR cells, calcium flux fluo-8, FDSS agonist mode | activation, % at 2 µM | hit rate 0.18% among 360,000; note: 0% is about no effect
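In this calcium-flux screen, cells bearing human TRHR are dye-loaded with fluo-8, baselined for 10 cycles, then exposed to library compounds; positive kinetic calcium responses during the agonist phase mark hits, with TRH as control.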
An asterisk follows results filed as active; · = no result shown; ! = a repeat was not active. Cut-off read from the data, not from the text of the source, unless noted: active = activation above about 30%; inactive = the rest.

SMILES	D1 PAM	D1 antag	TRHR enhancer	D1 agonist	TRHR agonist
N#CN1CCC(NS(=O)(=O)c2ccc(F)cc2)CC1	8.1	-6.9	3.7	-0.6	1.3
CC(=O)c1ccc(NS(=O)(=O)c2ccc(C)cc2)cc1	2.2	3.8	-3.6	3.9	-0.4
CCc1ccc(S(=O)(=O)Nc2ccc(Br)cn2)cc1	-5.0	-30.1*	0.0	-4.0	-1.3
COc1ccccc1CNC(=O)CSc1nc(=O)[nH]c2c1CCC2	-1.5	·	2.9	0.5	0.2
COc1cc2c(cc1OC)C1O[C@](c3ccsc3)(C2)OC2=C1C(=O)OC1(CCCCC1)C2	-1.6	8.3	-10.0	2.3	-0.4
COc1ccc(CC(=O)Nc2cc(Cl)ccc2O)cc1	-4.5	-34.6*	8.1	16.2	-1.7
Cn1c(SCC(=O)N/N=C/C=C\c2ccco2)nc2ccccc21	10.4	7.5	3.3	0.4	0.1
O=C(Cc1ccc(Cl)cc1)Nc1ccccn1	5.1	0.0	6.8	5.2	0.0
COc1ccccc1CNC(=O)Cn1cc2c(n1)-c1c(oc(C(=O)N3CCOCC3)c1C)CC2	-0.4	4.5	1.5	0.9	-0.1
Cc1ccc(CNC(=O)c2cc(=O)c3cc(C)ccc3o2)cc1	-9.7	1.9	10.2	60.4*!	-0.6
COC(=O)c1c(C)[nH]c(C=Nc2ccc(OC)cc2)c1C	-0.1	3.9	37.8*	0.2	0.2
Cc1[nH]c(=O)c(C#N)c(C)c1Cc1ccc(Cl)cc1Cl	5.7	-62.1*	-0.1	0.3	-1.5
OCCNCC(O)Cn1c2ccccc2c2ccccc21 (stereo not drawn)	-3.4	3.6	2.6	2.7	0.2
Cc1ccc(C2NC(=O)NC3=C2CCc2ccccc23)cc1 (stereo not drawn)	-2.2	-60.2*	0.3	-0.1	-0.1
CC(=O)N1CCN(S(=O)(=O)c2cccc(C(=O)OCC(=O)N3CC(=O)Nc4ccccc43)c2)CC1	-6.1	17.1	-4.2	-2.0	-0.1
N#C/C(=C\c1coc2ccc(O)cc2c1=O)C(=O)Nc1nc2ccccc2s1	2.5	-52.1*	15.7	226.9*	73.6*
Cc1ccc(/C=N/NC(=O)C(=O)N/N=C/c2ccc(C)o2)o1	-2.3	-30.8*	0.7	-0.7	-1.8
Cc1ccc(CNC(=O)CCCN2C(=O)CCn3nc(-c4cn(C)c5ccccc45)cc32)cc1	2.0	-16.3	1.2	2.4	-1.0
CC(=O)N1CCc2c(sc3c2c(=O)n(Cc2ccccc2)c(=O)n3CC(=O)Nc2ccc(C)c(F)c2)C1	-5.2	-3.4	-0.1	0.9	0.5
COc1ccccc1NC(=O)c1ccc(NC(=O)COC(=O)C2CCCO2)cc1 (stereo not drawn)	-1.9	-11.0	-1.0	1.8	-0.4
COc1ccc(-c2nc(SCC(=O)Nc3ccc4c(c3)OCCO4)c(-c3ccc(F)cc3)[nH]2)cc1OC	-4.9	-14.2	0.7	1.7	-0.8
COc1cccc(CN(C(=O)c2cccc(OC)c2)C2CCS(=O)(=O)C2)c1 (stereo not drawn)	-6.1	50.0	-5.7	4.6	0.1
CCc1cccc(NC(=O)c2cc(S(=O)(=O)N3CCCCCC3)cn2C)c1	-0.7	-4.3	-2.3	5.7	0.0
CCOC(=O)C1=C(CN2CCN(C(=O)c3ccco3)CC2)NC(=O)NC1c1ccc(F)cc1 (stereo not drawn)	3.1	7.4	-1.8	0.1	0.2
CCOC(=O)c1ccccc1NC(=O)CC(C)CC(=O)O (stereo not drawn)	-9.3	7.6	-1.1	7.4	0.6
SMILES	D1 PAM	D1 antag	TRHR enhancer	D1 agonist	TRHR agonist
COc1ccc(CCC(=O)Nc2c(C)n(C)n(-c3ccccc3)c2=O)cc1	-8.1	-37.7*	-11.3	2.0	2.0
Fc1cccc(Cl)c1CSc1nnnn1-c1ccc2c(c1)OCO2	-5.6	-32.1*	-11.1	7.7	0.0
Cc1nnc(SCC2=C(C(=O)O)N3C(=O)C(NC(=O)c4cccc(F)c4F)C3SC2)s1 (stereo not drawn)	-9.3	-73.3*	8.1	1.6	1.6
COc1ccc2sc(N(CCCN(C)C)C(=O)c3ccc(S(=O)(=O)N(C)Cc4ccccc4)cc3)nc2c1	-1.1	0.0	0.0	3.3	0.6
COc1ccc(C2C(C(=O)N3CCN(c4ccccc4F)CC3)c3ccccc3C(=O)N2C)cc1 (stereo not drawn)	-4.2	-82.5*	6.1	-0.2	-0.3
CN(C)C(=N)c1n[nH]nc1SCc1ccc(Cl)c(Cl)c1	-3.3	-35.6*	-7.5	0.2	0.6
CCCCN1C(=O)CN(C2CCCCCC2)C(=O)C1c1ccc(OC(C)C)c(OC)c1 (stereo not drawn)	-0.4	-6.2	-3.1	-1.2	-1.5
COC(=O)c1ccc(CS(=O)(=O)c2ccc(C)cc2)o1	-0.1	4.6	16.4	1.9	0.5
CCCNC(=O)NC(=O)CN1C(=O)NC(C)(c2ccc3ccccc3c2)C1=O (stereo not drawn)	-5.0	-7.4	-0.1	-0.2	1.1
O=C1CC(SC2=NCCS2)C(=O)N1c1ccc(Cl)cc1 (stereo not drawn)	-4.6	4.8	-3.7	3.5	0.1
CCc1nnc(NC(=O)CCC(=O)N2CCN(c3cc(Cl)ccc3C)CC2)s1	5.0	-6.7	-3.9	2.2	-1.1
O=[N+]([O-])c1cc(C(F)(F)F)cc([N+](=O)[O-])c1N1CCN(S(=O)(=O)c2ccccc2)CC1	-4.2	-32.3*	-1.3	1.4	0.2
O=C(N/N=C\c1c(O)ccc2ccccc12)c1cncc(Br)c1	4.9	-21.5	37.8*	314.5*	105.4*
CCN(CC)C(=O)c1ccccc1NS(C)(=O)=O	-8.1	-24.0	5.1	2.9	0.9
CN1CCN(/N=C/c2ccc(-c3ccccc3)cc2)CC1	-5.6	-76.2*	-1.2	72.1*	-0.5
CC1CCN(CC(O)COC2CCC(C(C)(C)C)CC2)CC1 (stereo not drawn)	2.3	3.1	1.5	24.4	-0.1
O=C(CN1C(=O)C2C3C=CC(C3)C2C1=O)OCC(=O)c1ccc(Br)cc1 (stereo not drawn)	-1.6	-43.3*	-8.8	13.5	0.0
CC(C)(C)C(=O)NN=C1CCC(c2ccccc2)CC1 (stereo not drawn)	-2.4	-33.4*	-4.9	6.4	-0.4
Cc1cc(C)n2c(SCC(=O)Nc3ccccc3C#N)nnc2n1	4.1	9.2	2.0	3.6	0.3
O=C(Nc1nc2c(s1)CN(Cc1ccccc1)CC2)c1cccc(S(=O)(=O)N2CCc3ccccc32)c1	-10.2	-2.8	-5.2	73.1*	45.8*
Cc1nn(CC(=O)NC2CC2)c(=O)c2cc3cc(F)ccc3n12	-5.5	-2.4	34.2*	1.5	0.3
COc1ccc(C(=O)Nc2ncc(C)s2)cc1S(=O)(=O)N1CCOCC1	-4.2	12.1	31.6*	0.3	2.0
OCc1cnc(SCc2cccc(F)c2)n1Cc1ccc(F)cc1	0.1	1.9	-6.1	0.4	-0.2
